Our source for the binding signal values is article PMC5515408, “Sequence-specific DNA binding by MYC/MAX to low-affinity non-E-box motifs”.

In all, about 4,500 sequences were measured (“log2 normalized fluorescence”: median about -0.34, highest 2% from about 3.3 on). The sample holds the highest values, similar sequences and a random draw of the others, so the mix is not that of the screen.

This experiment deals with MAX:MAX (p21) (human, UniProt P61244-2 1-151). The experiment is described as follows: protein-binding microarray (anti-MAX antibody); PBM: 15 mM Tris-HCl pH 7.5, 100 mM KCl, 0.075% NP40, 7.5 mM beta-mercaptoethanol, 375 ng/ul BSA, 8 ng/ul poly(dA-dT):(dA-dT), 550 ng complex, 60 min, room tempe; high values mean tight binding. The following applies: protein: recombinant; tags: 6xHis; chain copies: 2; label: 3' end of printed strand (linker) attached to glass slide; dsDNA, one strand shown. The gist of the method: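 Recombinant His-tagged human MYC:MAX or MAX:MAX dimers (550 ng, expressed in E. coli) were incubated for 60 min at room temperature in Tris-KCl buffer, pH 7.5, with NP40, BSA and poly(dA-dT) competitor. The custom Agilent glass array held ~5000 unique 12-nt sequences, each spotted in triplicate and made double-stranded by primer extension. Bound protein was detected with anti-MAX and secondary antibodies and scanned at 543 nm. Binding is reported as log2 normalized fluorescence.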
Sequence of MAX:MAX (p21) (P61244 other isoform, or with tags, fused parts or gaps): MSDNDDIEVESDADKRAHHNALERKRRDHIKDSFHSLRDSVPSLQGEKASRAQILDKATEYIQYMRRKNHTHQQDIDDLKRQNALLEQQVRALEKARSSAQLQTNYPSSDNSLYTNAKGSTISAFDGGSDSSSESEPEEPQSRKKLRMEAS
As to “CCGGCTGAAGGCAAGTATTAATAGCTAAGATTACTATATCGACG”, the binding signal is -0.39 log2 normalized fluorescence.

Consider “CCGGCAGCCACGTGGTATTAATAGCTAAGATTACTATATCGACG”, for which the binding signal is 3.13 log2 normalized fluorescence.

Turning to “CCGGCTGACACGTGTTGTTAATAGCTAAGATTACTATATCGACG”, the binding signal is 3.32 log2 normalized fluorescence.

“CCGGCTTACGCGTGGTATTAATAGCTAAGATTACTATATCGACG”: the binding signal is 3.27 log2 normalized fluorescence.

Regarding “CCGGCTGAAGCGGTGTATTAATAGCTAAGATTACTATATCGACG”, the binding signal is -0.554 log2 normalized fluorescence.

Regarding “CCGGCTGACACGTGACATTAATAGCTAAGATTACTATATCGACG”, the binding signal is 3.44 log2 normalized fluorescence.

As for “CCGGCTGACACGTGTGGTTAATAGCTAAGATTACTATATCGACG”, the binding signal was 3.39 log2 normalized fluorescence.

In the case of “CCGGCTGAGCAGGGGTATTAATAGCTAAGATTACTATATCGACG”, the binding signal was 0.451 log2 normalized fluorescence.

Regarding “CCGGCTAACACGCGGTCTTAATAGCTAAGATTACTATATCGACG”, the binding signal is 3.15 log2 normalized fluorescence.

Consider “CCGGCTGACACGCGGTCTTAATAGCTAAGATTACTATATCGACG”, for which the binding signal was 3.32 log2 normalized fluorescence.

Regarding “CCGGCTGCCATGTGGGATTAATAGCTAAGATTACTATATCGACG”, the binding signal is 3.34 log2 normalized fluorescence.

On to “CCGGCCGACCCGTGGTTTTAATAGCTAAGATTACTATATCGACG”, for which the binding signal was 2.34 log2 normalized fluorescence.

In the case of “CCGGCTGATGTTGAGTATTAATAGCTAAGATTACTATATCGACG”, the binding signal is -0.163 log2 normalized fluorescence.

As for “CCGGCTGATCTCACGTATTAATAGCTAAGATTACTATATCGACG”, the binding signal was -0.038 log2 normalized fluorescence.

Regarding “CCGGCAGACACGATGTATTAATAGCTAAGATTACTATATCGACG”, the binding signal is 3.02 log2 normalized fluorescence.

Consider “CCGGCTGACCTGCTGTATTAATAGCTAAGATTACTATATCGACG”, for which the binding signal was 0.214 log2 normalized fluorescence.

In the case of “CCGGCTGACATGTGGCCTTAATAGCTAAGATTACTATATCGACG”, the binding signal was 2.99 log2 normalized fluorescence.

On to “CCGGCTATCACGTGGGATTAATAGCTAAGATTACTATATCGACG”, for which the binding signal was 3.05 log2 normalized fluorescence.

As to “CCGGCTGATTGCGAGTATTAATAGCTAAGATTACTATATCGACG”, the binding signal is -0.512 log2 normalized fluorescence.

In the case of “CCGGCTGACATACAGTATTAATAGCTAAGATTACTATATCGACG”, the binding signal is 0.345 log2 normalized fluorescence.

For “CCGGCTGAGGACTTGTATTAATAGCTAAGATTACTATATCGACG”, the binding signal is -0.44 log2 normalized fluorescence.

As for “CCGGCTGAGGTGGTGTATTAATAGCTAAGATTACTATATCGACG”, the binding signal is -0.0636 log2 normalized fluorescence.

Consider “CCGGCCTACACGTGGTATTAATAGCTAAGATTACTATATCGACG”, for which the binding signal was 3.31 log2 normalized fluorescence.

“CCGGCCGCCACGTGGTATTAATAGCTAAGATTACTATATCGACG”: the binding signal was 3.32 log2 normalized fluorescence.

On to “CCGGCGGTCACGTGGTATTAATAGCTAAGATTACTATATCGACG”, for which the binding signal is 3.37 log2 normalized fluorescence.

Consider “CCGGCTGACACGAGGTATTAATAGCTAAGATTACTATATCGACG”, for which the binding signal was 3.08 log2 normalized fluorescence.

On to “CCGGCTGACGTGTCGTATTAATAGCTAAGATTACTATATCGACG”, for which the binding signal was 1.07 log2 normalized fluorescence.

Take “CCGGCTGACACGTGCTATTAATAGCTAAGATTACTATATCGACG”: the binding signal was 3.17 log2 normalized fluorescence.

“CCGGCTAGCACGTGGCATTAATAGCTAAGATTACTATATCGACG”: the binding signal is 3.24 log2 normalized fluorescence.

As to “CCGGCTGCCACGTGGAATTAATAGCTAAGATTACTATATCGACG”, the binding signal was 3.31 log2 normalized fluorescence.

Regarding “CCGGCTGCGACGTGGTATTAATAGCTAAGATTACTATATCGACG”, the binding signal was 2.27 log2 normalized fluorescence.

As to “CCGGCTTACACGTGGAATTAATAGCTAAGATTACTATATCGACG”, the binding signal was 3.37 log2 normalized fluorescence.

For “CCGGCTCACACGTGGTTTTAATAGCTAAGATTACTATATCGACG”, the binding signal was 3.32 log2 normalized fluorescence.

For the sequence “CCGGCTGACAGAACGTATTAATAGCTAAGATTACTATATCGACG”, the binding signal was -0.288 log2 normalized fluorescence.

Regarding “CCGGCTGAGGAGAGGTATTAATAGCTAAGATTACTATATCGACG”, the binding signal was -0.732 log2 normalized fluorescence.

Turning to “CCGGCCGACATGTGGTATTAATAGCTAAGATTACTATATCGACG”, the binding signal is 3.18 log2 normalized fluorescence.

On to “CCGGCTGACCCGTCGTATTAATAGCTAAGATTACTATATCGACG”, for which the binding signal is -0.382 log2 normalized fluorescence.

Take “CCGGCTCACACGTGGTATTAATAGCTAAGATTACTATATCGACG”: the binding signal is 3.33 log2 normalized fluorescence.

Consider “CCGGCTAACACGTCGTATTAATAGCTAAGATTACTATATCGACG”, for which the binding signal is 2.38 log2 normalized fluorescence.

Regarding “CCGGCTGACACGTGTGTTTAATAGCTAAGATTACTATATCGACG”, the binding signal was 3.37 log2 normalized fluorescence.

As for “CCGGCGCACACGTGGTATTAATAGCTAAGATTACTATATCGACG”, the binding signal is 3.29 log2 normalized fluorescence.

Regarding “CCGGCTGACCGCGCGTATTAATAGCTAAGATTACTATATCGACG”, the binding signal was 1.24 log2 normalized fluorescence.

As to “CCGGCTGACGGTTCGTATTAATAGCTAAGATTACTATATCGACG”, the binding signal is -0.498 log2 normalized fluorescence.

As to “CCGGCTTGCACGTGGTATTAATAGCTAAGATTACTATATCGACG”, the binding signal is 3.31 log2 normalized fluorescence.

Take “CCGGCCGCCACGTAGTATTAATAGCTAAGATTACTATATCGACG”: the binding signal is 1.58 log2 normalized fluorescence.

With “CCGGCTGACCGGTAGTATTAATAGCTAAGATTACTATATCGACG”, the binding signal is -0.573 log2 normalized fluorescence.

For the sequence “CCGGCTGACACGTCGTTTTAATAGCTAAGATTACTATATCGACG”, the binding signal is 1.92 log2 normalized fluorescence.

For the sequence “CCGGCGGGCACGTGGTATTAATAGCTAAGATTACTATATCGACG”, the binding signal is 3.35 log2 normalized fluorescence.

With “CCGGCCGACACGTGCTTTTAATAGCTAAGATTACTATATCGACG”, the binding signal is 3.21 log2 normalized fluorescence.

With “CCGGCTGATACCTGGTGTTAATAGCTAAGATTACTATATCGACG”, the binding signal is -0.298 log2 normalized fluorescence.

In the case of “CCGGCTGACCGCCGGTATTAATAGCTAAGATTACTATATCGACG”, the binding signal is -0.241 log2 normalized fluorescence.

“CCGGCGGACACGCGGTATTAATAGCTAAGATTACTATATCGACG”: the binding signal is 3.26 log2 normalized fluorescence.

On to “CCGGCTTACACATGCTATTAATAGCTAAGATTACTATATCGACG”, for which the binding signal is 3.23 log2 normalized fluorescence.

Turning to “CCGGCTGACATCCCGTATTAATAGCTAAGATTACTATATCGACG”, the binding signal is 0.192 log2 normalized fluorescence.

Consider “CCGGCGTGCACGTGGTATTAATAGCTAAGATTACTATATCGACG”, for which the binding signal was 3.47 log2 normalized fluorescence.

For the sequence “CCGGCTGACGTATCGTATTAATAGCTAAGATTACTATATCGACG”, the binding signal is -0.167 log2 normalized fluorescence.

On to “CCGGCTGAGGGGGAGTATTAATAGCTAAGATTACTATATCGACG”, for which the binding signal was 1.48 log2 normalized fluorescence.

In the case of “CCGGCATAGTATACAATTTAATAGCTAAGATTACTATATCGACG”, the binding signal is 0.0214 log2 normalized fluorescence.

On to “CCGGCTTTCACGTGGTATTAATAGCTAAGATTACTATATCGACG”, for which the binding signal is 3.41 log2 normalized fluorescence.

For the sequence “CCGGCTTCCACGTGGTATTAATAGCTAAGATTACTATATCGACG”, the binding signal was 3.13 log2 normalized fluorescence.

Turning to “CCGGCTTACATGTGGAATTAATAGCTAAGATTACTATATCGACG”, the binding signal is 3.25 log2 normalized fluorescence.

“CCGGCGGACGCGTGGTATTAATAGCTAAGATTACTATATCGACG”: the binding signal is 3.14 log2 normalized fluorescence.

In the case of “CCGGCTGAGACCCTGTATTAATAGCTAAGATTACTATATCGACG”, the binding signal was -0.583 log2 normalized fluorescence.

For “CCGGCCGCCACGTGGTCTTAATAGCTAAGATTACTATATCGACG”, the binding signal was 3.44 log2 normalized fluorescence.

For “CCGGCTGAACTCATGTATTAATAGCTAAGATTACTATATCGACG”, the binding signal is 1.71 log2 normalized fluorescence.

Take “CCGGCTGACGCCGTGTATTAATAGCTAAGATTACTATATCGACG”: the binding signal is 0.693 log2 normalized fluorescence.

For “CCGGCTGACACGTGGGATTAATAGCTAAGATTACTATATCGACG”, the binding signal is 3.16 log2 normalized fluorescence.

In the case of “CCGGCTTATACGTGATATTAATAGCTAAGATTACTATATCGACG”, the binding signal is 0.467 log2 normalized fluorescence.
